± gives the standard deviation.
Tested on: MILI (PIWIL2) piRISC loaded with piRNA #1 (26 nt)
Test: pre-steady-state target cleavage rate (min^-1); guide: piRNA #1 5'p-UGAGGUAGUAGGUUGUAUAGUAUCCA; MIWI and MILI are mouse PIWI proteins and EfPiwi is from a freshwater sponge; tags in brackets are library labels; higher = faster piRNA-guided slicing of the target
Conditions: auxiliary factor: 500 nM mouse GTSF1
Outline: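 The pre-steady-state cleavage rate was derived from a burst-and-steady-state fit of Cleave-'n-Seq data. For these assays, 1 nM active affinity-purified piRISC loaded with a single synthetic guide was mixed with […] a transcribed, DNA-blocked target RNA library in HEPES–potassium acetate buffer at 33 °C, with or without 500 nM GTSF1 partner protein, for 0–8 or 0–960 min. Sequencing counts of uncleaved targets were normalised to depth and to weakly complementary targets, and k3 was capped at 0.0001 min^-1 after three trials were pooled.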
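Further: 1 nM active piRISC with 0.1 nM target library at 33 °C single turnover.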

Sequence	pre-steady-state target cleavage rate
GGAGACCUAUCUAUCCAACCUACUACCUCA	0.0742 ± 0.0096
GGAGACCUAUGUAUGCAACCUACUACCUCA	0.0637 ± 0.0095
GGAGACCUAUGAUUACAACCUACUACCUA	0.00393 ± 0.0024
GGAGAGCAUACUAUAGAACCUACUACCUCA	0.142 ± 0.012
GGAGACCUAUGAAUACAACCUACUACCACA	0.00626 ± 0.0028
GGAGACCUUACUAAUGAACCUACUACCUCA	0.00805 ± 0.0017
GGAGACCUAUCUUUACAACCUAGUACCUCA	0.00897 ± 0.003
GGAGACCUUACUAUACAACCUAGCUACCUCA	0.0317 ± 0.0069
GGAGACCUAUCUAUACAACCUACUACGCUCA	0.229 ± 0.023
GGAGACCUAUCUUUACAACCUACAACCUCA	0.0745 ± 0.01
GGAGACCUAUCUAUUCAACCUACUACCACA	0.144 ± 0.022
GGAGACCUUACUAAACAACCUACUAGCUCA	0.139 ± 0.018
GGAGACCUAUGUAUACAACCUACUAACCUCA	0.0935 ± 0.013
GGAGACCUAUCUAUACAUCCUACAACCUCA	0.165 ± 0.014
GGAGAGGAUACUAUACUACCUACUACCACA	0.171 ± 0.016
GGAGACCUAUGUAAACAACCUACUACCACA	0.00967 ± 0.0036
GGAGUGGAUACAAUACAACCUACUUCCUCA	0.00975 ± 0.0031
GGAGACCUAUGAUAUGAACCACUACCUCA	< 0.0001
GGAGACCUAUGUAUACAACCUAGUUCCUCA	0.00347 ± 0.003
GGAGACCUAACUAUACAACUUACUACCUCA	0.0179 ± 0.0043
GGAGACCUAUGAUAACAACCUACUUACCUCA	0.00599 ± 0.0021
GGAGACCUAUGUAUACAACCUACUACCCA	0.0226 ± 0.0055
GGAGACCUAAGUAUACAACCUACUAGCUCA	0.0149 ± 0.0043
GGAGACCUAUCUUUACAACCUACUUCCUCA	0.0374 ± 0.0094

Sequence	pre-steady-state target cleavage rate
GGAGACCUAUGUUAUCAACCUACUACCUCA	0.0125 ± 0.0029
GGAGAGGAUACUAUACAAGCUACUUCCUCA	0.0737 ± 0.013
GGAGACCUUACUAUACAACCUACUCCUCA	0.00492 ± 0.0027
GGAGUGGAUACCAUACAACCUACUACCUCA	0.231 ± 0.02
GGAGACCUAUCUAUACAACCUACUACGUGA	0.0608 ± 0.013
GGAGACCUAUGAAUACAAGCUACUACCUGA	0.017 ± 0.0038
GGAGACGAUACUAUACAACCUACUAUCUCA	0.149 ± 0.014
GGAGACGAUUGUAUACAACCUACUACCUCA	0.0734 ± 0.0068
GGAGACGAUACUAUACAACUCUACUACCUCA	0.00377 ± 0.0022
GGAGACCUAUGAUUACAACCUACUACUUCA	0.00418 ± 0.0024
GGAGACCUAUGAUAUGUUCAUACUACCUCA	< 0.0001
GGAGACCUAUCUAUACAACCAACUACCUCA	0.00522 ± 0.0024
GGAGACCUAUGAAUACAACCUACUACCUGCA	0.00801 ± 0.004
GGAGACCAUACUAAACAACGUACUACCUCA	0.0192 ± 0.003
GGAGUGGAUCACUAUACAACCUACUACCUCA	0.0867 ± 0.025
GGAGACCUAUGAUAUGUACCUACUACCGCA	< 0.0001
GGAGACCUAUGAUAUGAACUACUACCUCA	0.00657 ± 0.0021
GGAGACCUAACUAUAGAACCUACUACCUGA	0.0124 ± 0.008
GGAGUGGAUACUAUAAACCUACUACCUCA	0.0206 ± 0.0043
GGAGACCUUACUAAACAACCUACUUCCUCA	0.0656 ± 0.014
GGAGACCUAACUAUACAACCUACUACCAUCA	0.261 ± 0.038
GGAGACCUUUACUAUACAACCUACUACCUCA	0.154 ± 0.012
GGAGACCUUAGUAUACAACCAACUACCUCA	0.00446 ± 0.0029
GGAGACCUAUGAUAUCAACCUACUUACCUCA	0.00342 ± 0.0024

Sequence	pre-steady-state target cleavage rate
GGAGACCUUACUUUACAACCUACUACGUCA	0.0613 ± 0.011
GGAGACCUAUGUAUCCAACCUACUACCUCA	0.0333 ± 0.005
GGAGAGGAUACUAAUGAACCUACUACCUCA	0.0555 ± 0.0058
GGAGACCUAUGAUAUGUACCUAGUACCUCA	< 0.0001
GGAGACCUAACUAUACAGCCUACUACCUCA	0.0605 ± 0.018
GGAGACCUUACUAUACUACCUACUACGUCA	0.0704 ± 0.01
GGAGACCAUACAAUACAACCUUCUACCUCA	0.012 ± 0.0035
GGAGACCAUACUAUACAACCUAUACCUCA	0.016 ± 0.0051
GGAGACCUAUGUAUACAAGCUACUACCUGA	0.0868 ± 0.015
GGAGACCUAUUUAUACAACCUACUACCUCA	0.0657 ± 0.02
GGAGACCUAUCUAUUCAACCUACUUCCUCA	0.0412 ± 0.0086
GGAGACCUUACUAUACAACCUACUACUCA	0.216 ± 0.025
GGAGACCUAUCAAUACUACCUACUACCUCA	0.0216 ± 0.0056
GGAGACCUAUCUAUACAACCUACUACUCUCA	0.194 ± 0.021
GGAGACCAUUCUAUACAACCAACUACCUCA	0.0079 ± 0.0026
GGAGACCUAUGUAUACAACCUACUACCUCG [g2:g19:cont:t1G]	0.0649 ± 0.0098
GGAGACGAUACUAUACUACCUAGUACCUCA	0.0742 ± 0.015
GGAGACCUAUCUAUACUUCCUACUACCUCA	0.054 ± 0.013
GGAGACCUAUGAUAUGUUGCUACUACCUCU [g2:g11:cont:t1U]	< 0.0001
GGAGACCUAUGAUAUGUUCCUACUAACUCA	< 0.0001
GGAGACCUAUCUAUACAAGCUUCUACCUCA	0.0321 ± 0.0061
GGAGACCUUACUAAACAACCAACUACCUCA	0.00386 ± 0.0036
GGAGACCUAUCUAAACAACCUAGUACCUCA	0.0109 ± 0.0036
GGAGACCUAUGAUAUGUUGCUACUACCUCCA	< 0.0001

Sequence	pre-steady-state target cleavage rate
GGAGACCUAUGUUUACAACCUACAACCUCA	0.0131 ± 0.0031
GGAGACCUAACUAAACAACCUAGUACCUCA	0.0123 ± 0.0073
GGAGACCUAUGAUAACAACCUACUAGCCUCA	0.00672 ± 0.0023
GGAGACCUAUGAUUACAACCUACUACCACA	0.00372 ± 0.0023
GGAGACCUAUCUAUACAACCUACUACCUUCA	0.139 ± 0.017
GGAGACCUAACAAUACAACCAACUACCUCA	0.00518 ± 0.004
GGAGACCUAUGAUAAAACCUACUACCUCA	0.00798 ± 0.0023
GGAGUGGAUACUUUACAACCAACUACCUCA	0.00276 ± 0.0018
GGAGACCUAUGUAUACAACCUACAACGUCA	0.00278 ± 0.0027
GGAGACCUAUGUAAACAACCUACUAGCUCA	0.00495 ± 0.0023
GGAGUGGAUACUAUCCAACCUACUACCUCA	0.197 ± 0.01
GGAGACCAUACUAUUCAACCUACAACCUCA	0.185 ± 0.021
GGAGACCUAUGUAUACAACCUCACUACCUCA	0.00401 ± 0.0027
GGAGACGAUACUUUUCAACCUACUACCUCA	0.171 ± 0.011
GGAGACCUAUGUAUACAUCCUACUUCCUCA	0.0795 ± 0.013
GGAGACCUAUCUAUACAACUUACUACCUCA	0.0156 ± 0.0023
GGAGACCUAUGAAUACUACCUACAACCUCA	0.00497 ± 0.0016
GGAGACCUAUCUUUACAAGCUACUACCUCA	0.122 ± 0.01
GGAGACCUAUCUAUACAAGCUACUUCCUCA	0.164 ± 0.015
GGAGACCUAUGAUAACAACCUACUACCGCA	0.00318 ± 0.003
GGAGACGAUACUCAUACAACCUACUACCUCA	0.198 ± 0.02
GGAGACCUAUGAUAUGUACCUUCAACCUCA	< 0.0001
GGAGACCUAUGAAAACAUCCUACUACCUCA	0.00361 ± 0.0024
GGAGACCUAUGUAUAGUUCCUACUACCUCA	0.00602 ± 0.0021

Sequence	pre-steady-state target cleavage rate
GGAGACCUAUGAUUACAAGCUACUACCUCA	0.0262 ± 0.0067
GGAGACCUAUGUAUUCAAGCUACUACCUCA	0.109 ± 0.011
GGAGACCUUACUAUACAACCUAACUACCUCA	0.0162 ± 0.0034
GGAGACCUAACUAUACAACCUAUCUACCUCA	0.11 ± 0.024
GGAGACCUUUCUAUAGAACCUACUACCUCA	0.0818 ± 0.011
GGAGACCUAUGUAUACAAGGUACUACCUCA	0.0261 ± 0.0047
GGAGUCGAUACUAUACAACCUAGUACCUCA	0.0166 ± 0.0031
GGAGACCUAUGAAUUACAACCUACUACCUCA	0.00427 ± 0.0021
GGAGACCUAUGAUAUGUUGCUACUGACCUCA	< 0.0001
GGAGACCUUACUAAACAACGUACUACCUCA	0.015 ± 0.0024
GGAGUGGAAUGUAUACAACCUACUACCUCA	0.0864 ± 0.0076
GGAGACCUAUCUAUACAAGCUACUACCUGA	0.125 ± 0.019
GGAGACCUAUGUAUACAUCCUACUAGCUCA	0.0312 ± 0.0078
GGAGACCUAUGUAUACAACUUACUACCUCA	0.0134 ± 0.0024
GGAGACCUAAGUAUACAACCUACAACCUCA	0.0483 ± 0.0084
GGAGACCUAACUUUACAACCUACUAGCUCA	0.0363 ± 0.017
GGAGACCUAUGAUAUGAACCUACAACCACA	< 0.0001
GGAGACCUAUGUAUACAACCUACUACGUCA	0.0197 ± 0.0037
GGAGACCUUAGUAUACAACCUACUACGUCA	0.0155 ± 0.0047
GGAGACCUAUGAUUACAACCUACUACCUCG [g2:g17:cont:t1G]	0.00649 ± 0.0032
GGAGUGGAUACUAUACAACCAACAACCUCA	0.00386 ± 0.0015
GGAGACCUAUCAAUACAACCUACUACCUGA	0.0265 ± 0.0091
GGAGACCUAUCUAUACAACCUACUAGCCUCA	0.147 ± 0.02
GGAGACCUAACUUUAGAACCUACUACCUCA	0.129 ± 0.023
